Bioassay records from PubChem BioAssay.
In the library only some 21% were active in any assay of this set; here they are far more common.
Shiga inhibitor: inhibitors of Shiga toxin in Vero cells; Vero cells, Shiga toxin protein synthesis inhibition reporter; inhibition, % at 38.7 µM; AID 2315; 290,000 tested, 9.2% active; in the data active = inhibition mostly above about 28%, no sharp cut-off; inactive = mostly below about 43%; also: 0% is about no effect
Cycloheximide cs: affects cycloheximide protein synthesis inhibition readout, counter-screen. cell reporter, cycloheximide protein synthesis inhibition counterscreen. 300,000 tested, 12% active. max response, %; in the data active = max response mostly above about 13%, no sharp cut-off; inactive = mostly below about 14%; also: read at 38.3 µM for the half of the compounds with a filed dose; 0% is about no effect
NS1 function inh: blocks influenza NS1 protein function. 270,000 tested, 0.4% active. Potency, µM (doses to about 46.1 µM), without a hit: at the highest dose activity, positive = more growth. AID 2326; calls by dose curve; also: potency is read from the fitted curve at half-maximal effect; actives are rising curves; nearly all actives have a fitted effect of over 50% in size
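Read-out: OD600 growth recovery of NS1-expressing budding yeast. Cells grown overnight at 30C in -URA glucose medium, washed, resuspended and diluted 1:100 in 2% galactose assay medium, pH 6.0. Same strain lacking NS1 served as positive control.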
Pf growth 48h: P. falciparum growth inhibition at 48 hours (one generation); 310,000 tested, 5.9% active; P. falciparum luciferase growth in erythrocytes, 48 h; Potency, µM (titrated, usually from 28.7 µM), for inactives: at the highest dose activity change, negative = inhibition, hits mostly inhibitors; also: potency is read from the fitted curve at half-maximal effect; % is scaled to controls: 0 for no effect and ±100 for the full control effect
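Luminescence readout; reporter = integrated firefly luciferase in P. falciparum. RBC culture at 2% hematocrit, 0.1% parasitemia final, 37 C/5% CO2; decreased signal taken as growth inhibition.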
Pf growth 96h: inhibits malaria parasite growth, 96 h. P. falciparum luciferase reporter growth, 96 h. Potency, µM (doses to about 28.7 µM), without a hit: at the top dose activity change, negative = inhibition, most hits filed as inhibitors. 320,000 tested, 6.9% active. AID 504834; also: potency is read from the fitted curve at half-maximal effect; % is scaled to controls: 0 for no effect and ±100 for the full control effect
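P. falciparum expressing integrated firefly luciferase grown in erythrocytes (2% hematocrit, 0.05% parasitemia final) with compounds for 96 hours at 37 C, 5% CO2. Growth inhibition read as loss of luminescence after adding luciferase detection reagent.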
Starred values were filed as active, the others as inactive; [ ] = dose if it differs, or a comment. Unless noted, calls follow the shape of the dose curve; as a rule, active = well fitted inhibition curve with a large enough effect; inconclusive = small, poorly fitted or top-dose-only effect, or another doubt; inactive = no such curve, though single readings can be large or run the other way.

For Cc1[nH]c2ccc(OC(F)(F)F)cc2c1CCNCc1cccc([N+](=O)[O-])c1 the results were Shiga inhibitor -4, Cycloheximide cs -2, NS1 function inh 4%, Pf growth 48h 1.5µM* and Pf growth 96h 156%.
`CCc1[nH]c(C(=O)O)c(C)c1C(=O)OC` gave Shiga inhibitor 14, Cycloheximide cs -2, NS1 function inh 1%, Pf growth 48h inconclusive and Pf growth 96h inconclusive.
`CC1(C)CC(=O)C2=C(C1)NC1=C(C(=O)c3ccccc31)C2c1cccnc1` (centres undefined) gave Shiga inhibitor -5, Cycloheximide cs -4, NS1 function inh 0%, Pf growth 48h -23% and Pf growth 96h 12%.
For O=C(CN1CCN(S(=O)(=O)c2ccccc2)CC1)NCCc1ccccc1 the results were Shiga inhibitor -10, Cycloheximide cs -6, NS1 function inh 8%, Pf growth 48h 19% and Pf growth 96h -28%.
CCN(CC)CCN1C(=O)c2ccccc2NC1c1ccc(F)cc1 (centres undefined) was read as Shiga inhibitor -2, Cycloheximide cs -3, NS1 function inh -1%, Pf growth 48h inconclusive and Pf growth 96h inconclusive.
For CCOc1ccc(-c2csc(/C(C#N)=C\c3ccc(O)c([N+](=O)[O-])c3)n2)cc1 the results were Shiga inhibitor 13, Cycloheximide cs 2, NS1 function inh -5%, Pf growth 48h inconclusive and Pf growth 96h 5.2µM*.
O=C(O)c1ccc(N/N=C/C=C/c2ccccc2[N+](=O)[O-])cc1 was read as Shiga inhibitor 52*, Cycloheximide cs 45*, Pf growth 48h inactive and Pf growth 96h inactive.
Screening CN(C)c1cccc(C(=O)NN2C(=O)NC3(CCCCC3)C2=O)c1 returned Pf growth 48h 73% and Pf growth 96h 86%.
`Cc1ccc(Nc2nc3c(c(=O)[nH]2)CCCC3)cc1` gave Shiga inhibitor 21, Cycloheximide cs -3, NS1 function inh 4%, Pf growth 48h inconclusive and Pf growth 96h inconclusive.
Screening Cc1cc(-c2nnc(CCC(=O)N(C)Cc3cccc4ccccc34)o2)no1 returned Shiga inhibitor 63*, Cycloheximide cs 20*, NS1 function inh -3%, Pf growth 48h -15% and Pf growth 96h inconclusive.
O=C(O)c1cccc(COCC(F)(F)C(F)F)c1 was read as Shiga inhibitor 33, Cycloheximide cs 14, NS1 function inh 4% and Pf growth 48h 11%.
CC(C)c1cccc(C2=CC(=O)C[C@H](c3ccc4c(c3)OCO4)C2)c1 was read as Pf growth 48h 13µM* and Pf growth 96h 8.3µM*.
Screening COc1ccc(C)cc1NC(=O)CSCc1ccccc1C returned Cycloheximide cs 3, NS1 function inh -24%, Pf growth 48h -27% and Pf growth 96h -30%.
COc1ccc(CNCc2cn(-c3cccc(F)c3)nc2-c2ccc(C)o2)cc1 was read as Shiga inhibitor 15, Cycloheximide cs 11*, NS1 function inh 2%, Pf growth 48h inconclusive and Pf growth 96h -1%.
COc1cc(C(=O)NC2Cc3ccccc3C2)ccc1OC1CCN(C(C)=O)CC1 was read as Shiga inhibitor -3, Cycloheximide cs 8, NS1 function inh -16%, Pf growth 48h inconclusive and Pf growth 96h inconclusive.
`Cc1cccc(C(=O)OCC(=O)c2cccc(Br)c2)c1O` gave Shiga inhibitor 2, Cycloheximide cs 0, NS1 function inh -7%, Pf growth 48h 93% and Pf growth 96h -1%.
`CN(C)c1ccc(C2C3C(=O)NC(=O)C3ON2c2ccc(Cl)cc2)cc1` (centres undefined) gave Shiga inhibitor -4, Cycloheximide cs 5, NS1 function inh -51% and Pf growth 96h -24%.
Screening Nn1c(COc2cccc(Cl)c2)nc2ccccc2c1=O returned Shiga inhibitor 75*, Cycloheximide cs 38*, NS1 function inh 4%, Pf growth 48h 1% and Pf growth 96h inconclusive.
For COc1ccc(CN2CCNC(=O)C2CC(=O)NCc2ccc(C)s2)c(OC)c1 (centres undefined) the results were Shiga inhibitor -9, Cycloheximide cs -1, NS1 function inh 0%, Pf growth 48h 19% and Pf growth 96h inconclusive.
